Our source for the rescue above control and cytochrome c release ratio values is PubChem BioAssay.

For part of these data: Measured potencies and affinities stand elsewhere.

The first assay can be described thus: restoration of touch response, mutant HTT neurons – whole organism, C. elegans mechanosensory neurons, N-terminal huntingtin (AID 1599). The conditions noted are these: C. elegans polyQ-huntingtin mechanosensory neurons, stronger effect = higher value.
`O=c1c(-c2ccc(O)cc2)coc2cc(O)ccc12` returned a rescue above control of 2.42.
On the same count and under the same terms, for `N#Cc1ccc2c(c1)N(CCCN1CCC(O)CC1)c1ccccc1S2` the value was 2.76; for `CON`, -6.41.
Same read-out and setting: for `CC(C)=CCc1c2c(c3occ(-c4ccc(O)c(O)c4)c(=O)c3c1O)C=CC(C)(C)O2` the value was -11.4; for `C=NC(C(=O)NC1C(=O)N2C1SC(C)(C)C2C(=O)O)c1ccccc1` (centres undefined), -2.5.
Same read-out and setting: with `O=C1C=CC(=C(c2ccc(O)cc2)c2ccc(O)cc2)C=C1` the figure was -3.26.
`NC1=NCCN1CC(=O)O` returned a rescue above control of 1.68.
As to `CC(=O)c1c(O)c(C)c(O)c2c1OC1=CC(=O)C(C(C)=O)C(=O)C12C` (centres undefined), the rescue above control turned out to be 1.6.
Still for that read-out and setting: with `CC(=O)N[C@@H]1[C@@H](O)[C@H](O)[C@@H](CO)O[C@H]1O` the figure was 2.33; with `NC(Cn1ccc(=O)c(O)c1)C(=O)O` (centres undefined), -6.31.
Same read-out and setting: for `C[C@]12CCC3c4ccc(OS(=O)(=O)O)cc4CCC3C1CC[C@H]2O` (some centres undefined) the value was 11.3.
The compound `CCN1CCCC1CNC(=O)c1cc(S(N)(=O)=O)ccc1OC` (centres undefined) came in with a rescue above control of 3.11.
For `NC1(C(=O)O)CCCC1`, the rescue above control is -10.9.
Still for that read-out and setting: for `O=C(O)c1cc(=O)c2cccc(O)c2[nH]1` the value was -4.01; for `COc1cc(OC)c2ccc(=O)oc2c1`, 0.64.
The same measure, in the same setting: with `COc1cc(C)c2c(=O)cc(-c3ccccc3)oc2c1` the figure was 16.3; with `O=C(O)c1cc([N+](=O)[O-])ccc1NCCCc1ccccc1`, 1.37; with `NC(=O)c1cccc(N)c1`, -8.42.
Same read-out and setting: for `COc1c(OC)c2occc2c2oc(=O)ccc12` the value was 5.04.

A further assay in a line: blockers of cytochrome c efflux from mitochondria – biochemical, purified mitochondria (AID 1603).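 Note: mouse liver mitochondria challenged with calcium chloride; signal normalized to the plate average as 100%.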 The conditions noted are these: stronger effect = lower value.
Turning to `O=c1c(-c2ccc(O)cc2)coc2cc(O)ccc12`, the cytochrome c release ratio was 0.87.
As for `N#Cc1ccc2c(c1)N(CCCN1CCC(O)CC1)c1ccccc1S2`, the cytochrome c release ratio is 0.74.
Regarding `CON`, the cytochrome c release ratio stood at 0.58.
Still for that read-out and setting: with `CC(C)=CCc1c2c(c3occ(-c4ccc(O)c(O)c4)c(=O)c3c1O)C=CC(C)(C)O2` the figure was 1.28; with `C=NC(C(=O)NC1C(=O)N2C1SC(C)(C)C2C(=O)O)c1ccccc1` (centres undefined), 0.48; with `O=C1C=CC(=C(c2ccc(O)cc2)c2ccc(O)cc2)C=C1`, 1.26.
Still for that read-out and setting: with `NC1=NCCN1CC(=O)O` the figure was 1.01.
For `CC(=O)c1c(O)c(C)c(O)c2c1OC1=CC(=O)C(C(C)=O)C(=O)C12C` (centres undefined), the cytochrome c release ratio was found to be 0.98.
Same read-out and setting: with `CC(=O)N[C@@H]1[C@@H](O)[C@H](O)[C@@H](CO)O[C@H]1O` the figure was 0.85; with `NC(Cn1ccc(=O)c(O)c1)C(=O)O` (centres undefined), 0.84; with `C[C@]12CCC3c4ccc(OS(=O)(=O)O)cc4CCC3C1CC[C@H]2O` (some centres undefined), 0.9.
Still for that read-out and setting: for `CCN1CCCC1CNC(=O)c1cc(S(N)(=O)=O)ccc1OC` (centres undefined) the value was 0.88.
On the same count and under the same terms, for `NC1(C(=O)O)CCCC1` the value was 4.67; for `O=C1c2ccc(O)c(O)c2C(=O)c2c(O)ccc(O)c21`, 0.18; for `O=C(O)c1cc(=O)c2cccc(O)c2[nH]1`, 1.01.
As to `COc1cc(OC)c2ccc(=O)oc2c1`, the cytochrome c release ratio was found to be 0.64.
On the same count and under the same terms, for `COc1cc(C)c2c(=O)cc(-c3ccccc3)oc2c1` the value was 1.19; for `O=C(O)c1cc([N+](=O)[O-])ccc1NCCCc1ccccc1`, 0.78.
The same measure, in the same setting: for `NC(=O)c1cccc(N)c1` the value was 1.08.
Regarding `COc1c(OC)c2occc2c2oc(=O)ccc12`, the cytochrome c release ratio was found to be 1.
